Giardia FBPA inh = inhibitors of Giardia lamblia fructose-1,6-bisphosphate aldolase; 0.71% of 290,000 active; Potency, µM (doses to about 59.6 µM), inactives show top-dose activity, negative = inhibition, actives largely listed as inhibitors; purified Giardia FBPA; A8B2U2; also: potency is read from the fitted curve at half-maximal effect; % is scaled to controls: 0 for no effect and ±100 for the full control effect; nearly all actives have a fitted effect of over 55% in size
Target sequence (A8B2U2 whole entry, looked up): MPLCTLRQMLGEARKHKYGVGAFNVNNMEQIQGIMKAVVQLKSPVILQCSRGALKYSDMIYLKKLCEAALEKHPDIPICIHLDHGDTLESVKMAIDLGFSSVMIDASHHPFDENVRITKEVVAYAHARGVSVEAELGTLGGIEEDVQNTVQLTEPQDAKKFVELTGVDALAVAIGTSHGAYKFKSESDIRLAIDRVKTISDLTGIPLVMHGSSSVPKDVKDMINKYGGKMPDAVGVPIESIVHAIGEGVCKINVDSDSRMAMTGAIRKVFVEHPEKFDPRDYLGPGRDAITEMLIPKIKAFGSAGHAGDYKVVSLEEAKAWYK
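40 nM FBPA preincubated 10 min at RT with compound (up to 57.5 uM final), then substrate plus GAPDH/TPI/NAD/arsenate coupling and diaphorase/resazurin added. Fluorescence read after 20 min at RT, 525/598 nm.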
LmPK inhibitor = LmPK (Leishmania mexicana) enzyme inhibition. purified LmPK, Kinase-Glo ATP luminescence, 1 h. Potency, µM (highest dose often 57.5 µM), inactives show top-dose activity change, negative = inhibition, hits mostly inhibitors. 0.37% of 290,000 active; also: potency is read from the fitted curve at half-maximal effect; % is scaled to controls: 0 for no effect and ±100 for the full control effect
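Purified LmPK (0.1 nM) with 0.5 mM PEP and 0.1 mM ADP in imidazole buffer pH 7.2 with MgCl2/KCl, 1 h at room temperature. ATP formed was read by luciferase luminescence and normalized to no-enzyme and uninhibited controls.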
CHX counter = counter-screen for Shiga toxin inhibitors: cycloheximide protein synthesis inhibition; cell reporter, cycloheximide protein synthesis inhibition counterscreen; 12% of 300,000 active; AID 2314; max response, %; in the data active = max response mostly above about 13%, no sharp cut-off; inactive = mostly below about 14%; also: read at 38.3 µM for the half of the compounds with a filed dose; 0% is about no effect
NS1 function inh = inhibitors of influenza NS1 protein function; Potency, µM (titrated, usually from 46.1 µM), for inactives: at the highest dose activity, positive = more growth; 0.4% of 270,000 active; AID 2326; calls by dose curve; also: potency is read from the fitted curve at half-maximal effect; actives are rising curves; nearly all actives have a fitted effect of over 50% in size
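Read-out: OD600 growth recovery of NS1-expressing budding yeast. Cells grown overnight at 30C in -URA glucose medium, washed, resuspended and diluted 1:100 in 2% galactose assay medium, pH 6.0. Same strain lacking NS1 served as positive control.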
Shiga toxin inh = inhibitors of Shiga toxin in Vero cells; Vero cells, Shiga toxin protein synthesis inhibition reporter; inhibition, % at 38.7 µM; 9.2% of 290,000 active; in the data active = inhibition mostly above about 28%, no sharp cut-off; inactive = mostly below about 43%; also: 0% is about no effect
* marks the source's active call; other numbers are inactive results; ? = inconclusive; · = no result given; [ ] = another dose, or the depositor's remark. A selection: hits, their analogues and other compounds. The true share with any hit is near 14%. Unless noted, calls follow the shape of the dose curve; as a rule, active = well fitted curve in the direction sought with a large enough effect; inconclusive = small, poorly fitted or top-dose-only effect, or another doubt; inactive = no such curve, though single readings can be large; an effect the other way counts as inactive or inconclusive.

SMILES	Giardia FBPA inh	LmPK inhibitor	CHX counter	NS1 function inh	Shiga toxin inh
COc1ccc(S(=O)(=O)N(C)CC(=O)Nc2ccc3c(c2)OCO3)cc1	-5%	2%	15	2%	10
COc1ccc(C(=O)Nc2ccc(-c3ccc(NC(=O)c4ccc(OC)cc4)c(OC)c3)cc2OC)cc1	3%	2%	2	17%	-10
COc1cccc(Nc2ncnc3sc(C)cc23)c1	·	-5%	41*	-23%	75*
CN(C)CCN(C(=O)c1ccc2ccccc2c1)c1nc2cc3c(cc2s1)OCCO3	·	-1%	39*	-36%	82*
CN(CC(=O)Nc1ccc(F)c(F)c1)S(=O)(=O)c1cccs1	5%	3%	10	-8%	2
CN1CCN(c2nc(-c3ccccc3)c3cc(Cl)ccc3n2)CC1	6%	0%	4	-9%	-12
CC(C)CN1C(=O)C(=Nc2cccnc2)c2ccccc21	-15%	11%	-2	-6%	-5
Nc1nc(-c2cc3ccccc3o2)cs1	-1%	-3%	33*	-43%	98*
COc1ccc(OC)c(N(/C(N)=N/c2nc(C)cc(C)n2)S(=O)(=O)c2ccc(NC(C)=O)cc2)c1	15%	1%	-2	-19%	-10
COC(=O)C1CCCN1S(=O)(=O)c1ccccc1NC(=O)c1cc(OC)c(OC)c(OC)c1 (stereo unspecified)	5%	2%	-4	-12%	-2
Cc1cc(C)c2nc(NC(=O)C3CC(=O)N(Cc4ccco4)C3)sc2c1 (stereo unspecified)	0%	4%	9	·	-1
O=C1N=c2ccccc2=C1c1c(O)[nH]c2c(C(F)(F)F)cccc12	3%	3%	-2	-26%	·
CC(C(=O)N1CCc2ccccc21)N1CCN(Cc2ccccc2)CC1 (stereo unspecified)	10%	-1%	-2	-1%	-7
CCCOc1ccc(/C=C2\SC(=S)N(CC3CCCO3)C2=O)cc1 (stereo unspecified)	1%	-4%	-2	-4%	20
O=C(O)c1cc(N=Nc2ccc(-c3ccc(N=Nc4ccc(O)c(C(=O)O)c4)cc3)cc2)ccc1O	-2%	·	12	·	26*
O=C(Nc1ccc2cccnc2c1)c1ccc(Br)cc1	6%	4%	24*	-6%	·
C/C(=N\NC(=O)CSc1nc(C)cc(C)n1)c1cccc([N+](=O)[O-])c1	3%	-5%	-4	-5%	-6
O=C(Cc1ccccc1)N/N=C/c1ccccc1OCc1ccc(Cl)cc1	-4%	1%	9	16%	-5
CC(C)(C)c1ccc(-c2nnc(N)s2)cc1	0%	-13%	59*	-30%	80*
Cc1nc(Cl)cc(N/N=C/c2ccc(O)cc2O)n1	9%	-1%	44*	0%	28*
CCOC(=O)C1CCN(S(=O)(=O)c2ccc3c(c2)CC(=O)N3C)CC1	-29%	0%	-3	?	-7
CCCCOc1ncnc2c1[nH]c1ccc(OC)cc12	7%	-1%	56*	-26%	77*
Cc1ccc(-n2ncc(-c3nn[nH]n3)c2N)cc1	-6%	0%	1	4%	24
CCc1c(C)[nH]n(-c2nc(-c3cccc([N+](=O)[O-])c3)cs2)c1=O	-14%	0%	22*	30%	23*
O=C1/C(=C\c2ccco2)SC(=S)N1c1ccc(O)cc1	?	0%	8	-29%	11
SMILES	Giardia FBPA inh	LmPK inhibitor	CHX counter	NS1 function inh	Shiga toxin inh
CC(=O)c1ccc(NC(=O)c2c(C)nn(-c3ccccc3)c2Cl)cc1	?	7%	-3	1%	-8
O=C(CN1C(=O)/C(=C\c2cccs2)SC1=S)Nc1cccc(C(=O)O)c1	16%	1%	11	4%	53*
NC(=O)C1CCN(C(=O)CCSc2ccccc2)CC1	4%	1%	20*	8%	44*
Cc1ccc(NC2=NCC(Cc3ccc(Br)cc3)S2)cc1 (stereo unspecified)	1%	7%	6	-4%	26
NC(=S)N/N=C/c1cn(-c2ccccc2)nc1-c1cccnc1	-8%	-9%	19*	2%	22
O=C(Cn1nc(-c2ccccc2)nc1-c1ccccc1)N1CCOCC1	-7%	3%	-3	-2%	-13
O=C(CSc1nnc(Nc2ccccc2F)s1)Nc1cccc(S(=O)(=O)N2CCCCC2)c1	-3%	1%	42*	25%	75*
COC(=O)c1ccccc1NC(=O)NCc1ccccn1	0%	4%	-2	-6%	-8
CCCOc1ccc(C(=O)NCC(c2ccco2)N(C)C)cc1 (stereo unspecified)	2%	-3%	16*	-5%	21
Cc1cccc(NC(=O)Nc2ccc(Cl)c(Cl)c2)n1	0%	-1%	27*	-13%	72*
COc1ccccc1NC(=O)/C=C1\NC(=O)CS1	0%	-9%	45	0%	84

Screening results: PubChem BioAssay, National Center for Advancing Translational Sciences (NCATS)
